In PubChem BioAssay (NCATS) one finds Potency data, which are given here for 40 compounds.

Molecules are shown by their SMILES. Inconclusive results are not listed. A call without a number means that no potency is given here. The source made the active and inactive calls. Calls follow the shape of the full dose curve.

Chain of Estrogen receptor (Homo sapiens) (P03372 whole entry, looked up): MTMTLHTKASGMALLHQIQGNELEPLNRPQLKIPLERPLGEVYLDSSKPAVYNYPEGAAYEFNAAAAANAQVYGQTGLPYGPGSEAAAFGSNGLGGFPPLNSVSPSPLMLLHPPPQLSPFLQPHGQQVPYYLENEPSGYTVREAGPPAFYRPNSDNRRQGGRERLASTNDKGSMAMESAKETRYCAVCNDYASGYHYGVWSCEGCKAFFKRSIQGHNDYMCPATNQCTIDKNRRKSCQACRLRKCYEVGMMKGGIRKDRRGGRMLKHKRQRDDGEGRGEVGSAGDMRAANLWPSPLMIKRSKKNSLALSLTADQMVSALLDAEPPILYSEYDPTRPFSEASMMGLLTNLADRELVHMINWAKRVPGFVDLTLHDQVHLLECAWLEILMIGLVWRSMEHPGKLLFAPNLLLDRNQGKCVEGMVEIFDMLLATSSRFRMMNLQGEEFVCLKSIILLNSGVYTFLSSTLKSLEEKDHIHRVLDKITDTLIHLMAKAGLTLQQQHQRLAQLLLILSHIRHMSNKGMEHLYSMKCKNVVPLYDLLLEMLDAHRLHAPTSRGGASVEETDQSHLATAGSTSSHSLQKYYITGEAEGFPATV

The assay has as its target Estrogen receptor (Homo sapiens) (UniProt P03372). Nature of the assay: qHTS assay for small molecule agonists of estrogen receptor alpha signaling (AID 588514). Also: nearly all actives have a fitted effect of over 70% in size. Particulars: ER-alpha-UAS-bla HEK293, beta-lactamase ratio, 18 h; series mostly up to 76.8 µM. An excerpt:
NIH Chemical Genomics Center [NCGC]
U.S. Environmental Protection Agency [EPA]
National Institutes of Environmental Health Sciences [NIEHS]
National Toxicology Program [NTP]
Estrogen receptor alpha (ER-alpha) is an important member of nuclear hormone receptors. ER-alpha plays important role in breast cancer as well as in other women's health issues. The majority of breast cancers is estrogen receptor (ER) positive and depends on estrogen for growth. There is also growing concern for some of environmental chemicals which may contribute the increasing the incidence of breast cancer. Therefore, it is important to understand the effect of environmental chemicals in ER-alpha signaling pathway.
NCGC Assay Protocol Summary
Using a beta-lactamase reporter-gene under control of the ER response element, a cell-based assay [ER-alpha-UAS-bla GripTiteTM cell-Based Assay from Invitrogen] was used to measure ER-alpha signaling pathway in agonist mode. ER-alpha-UAS-bla-GripTite HEK 293 cells were used with assay medium containing 2% charcoal/dextran treated FBS, 0.1 mM NEAA and 1 mM sodium pyruvate. Cells were cultured in this assay medium overnight in the flasks before the assay. The assay was performed in clear bottom black Greiner 1536-well plates. 17-beta-estradiol was used as a positive control in the screen. Library compounds were measured for their ability to either stimulate the reporter gene activity. Compounds were screened in a titration series in 1536-well format. […] Data was normalized relative to 17-beta-estradiol control (20 nM, 100%), and DMSO only wells (basal, 0%). Concentration-response titration points for each compound were fitted to the Hill equation yielding concentrations of half-maximal stimulation (EC50) and maximal response (efficacy) values.
qHTS protocol for ER-alpha beta-lactamase assay in agonist mode
[Step] [Parameter] [Value] [Description]
1. Reagent; 6 uL; 5000 cells/well
2. Incubation; 37 C for 4 hrs
4. Controls (17-beta-estradiol); 23 nL
- Dose response, start 1uM, 1:3 dilutions with duplicates
- Two columns with 20 and 0.5 nM (final) concentration.
5. Incubation; 37 C for 18 hrs
6. Detection reagent; 1 uL of CCF4-dye
7. Incubation; RT for 2 hrs
8. Detection; Fluorescence; Envision plate reader or Acumen plate reader
With `Nc1ccc(Br)cc1`, the Potency result was “inactive”.
`Cc1cccc(C#N)c1`: the Potency entry is “inactive”.
The same measure for `CCCOC(=O)c1ccccc1C(=O)OCCC`: “inactive”; for `CCN(CC)c1ccccc1`: “inactive”; for `O=C(Cl)C(Cl)(Cl)Cl`: “inactive”.
Next, `C=CC(=C)C`: “inactive”; `Nc1ccccc1Cl`: “inactive”; `C=CCOC(=O)c1ccccc1N`: “inactive”.
Next, `O=NN(CCO)CCO`: “inactive”; `COP(N)(=O)SC` (stereo not given): “inactive”.
Take `c1ccc2c(c1)CCCC2`: the Potency entry was “inactive”.
`CC(C)(C)C(=O)C(Oc1ccc(Cl)cc1)n1cncn1` (stereo not given): the Potency is 39.8 µM (active).
The same measure for `CNC(=O)Oc1cccc2c1OC(C)(C)O2`: “inactive”.
The same measure for `C=CCOC(C)=O`: “inactive”; for `CC(O)CCl` (stereo not given): “inactive”; for `Oc1ccc(Cl)cc1Cl`: “inactive”.
Next, `CCCCCCCC(=O)Cl`: “inactive”; `[O-][Br+2]([O-])O`: “inactive”.
With `C=C(Cl)Cl`, the Potency result was “inactive”.
Next, `CC(C)N1C(=O)c2ccccc2NS1(=O)=O`: “inactive”.
With `CNC(=O)O/N=C/C(C)(C)SC`, the Potency result was “inactive”.
The same measure for `Cc1ccc([N+](=O)[O-])cc1C`: “inactive”.
The same measure for `ClC(Cl)=C(Cl)C(Cl)=C(Cl)Cl`: “inactive”; for `CC(C)OC(=O)Nc1cccc(Cl)c1`: “inactive”; for `Cc1ccc2ccccc2c1`: “inactive”.
The same measure for `C=CC(C)=O`: “inactive”.
In the case of `C1CCC2CCCCC2C1` (stereo not given), the Potency result is “inactive”.
The same measure for `Clc1ccc2ccccc2c1`: “inactive”; for `Brc1ccc(Oc2cc(Br)c(Br)cc2Br)c(Br)c1`: “inactive”; for `ClC(Cl)(Cl)c1ccccc1`: “inactive”.
Next, `c1ccc(-c2ccccc2)cc1`: “inactive”.
Next, `OCC1CO1` (stereo not given): “inactive”.
As to `ClC(Cl)=C(c1ccc(Cl)cc1)c1ccc(Cl)cc1`, the Potency entry was “inactive”.
Next, `OCC(Br)CBr` (stereo not given): “inactive”.
Next, `Brc1ccccc1`: “inactive”; `COc1nc(NC(C)C)nc(NC(C)C)n1`: “inactive”; `Clc1cccc(C(Cl)(Cl)Cl)n1`: “inactive”.
Next, `C=C(C)C#N`: 35.5 µM (active); `Cc1ccc(O)c(C)c1`: “inactive”.
With `C=CC(=O)OCC`, the Potency result is “inactive”.
